Inconclusive results are not listed. Activity calls are given as the source filed them. The call rests on the fitted dose curve; in most records, active means well fitted inhibition curve with a large enough effect; inconclusive means small, poorly fitted or top-dose-only effect; inactive means no such curve, though single readings can be large or run the other way.
Assay: BET inhibitor-based combinations targeting novel dependencies in MECOM-rearranged (r) AML: UCSD-AML1 cell line (AID 2202235); further: nearly all actives have a fitted effect of over 40% in size;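 on viability (% of control): plate controls were DMSO vehicle wells for no effect and blank wells for full effect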
Settings: UCSD-AML1 AML cells viability, CellTiter-Glo, 48 h; series mostly up to 46 µM; viability (% of control): at the top concentration
Outline: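 Activity is given as area under the curve and as Z-AUC, mean-centred within each cell line. It comes from 11-point dose curves normalized to DMSO and empty wells. CellTiter-Glo luminescence was read after 48 hr drug exposure of 500 cells/well.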
Potency means the concentration at half of the fitted maximal effect.

SMILES | viability (% of control) | Potency
COc1cc2c(cc1OC)CC(=O)N(CCCN(C)C[C@H]1Cc3cc(OC)c(OC)cc31)CC2 | 110% (inactive) | 
COc1c(C)c2c(c(O)c1C/C=C(\C)CCC(=O)O)C(=O)OC2 |  | 833 nM (active)
Cc1ccsc1C(=CCCN1CCC[C@@H](C(=O)O)C1)c1sccc1C | 115% (inactive) | 
CC(C)C[C@@H](N)[C@H](O)C(=O)N[C@H](C(=O)N[C@H](C(=O)N[C@@H](CC(=O)O)C(=O)O)C(C)C)C(C)C | 110% (inactive) | 
CC(=O)OC[C@@H]1O[C@@H](n2ccc(=O)[nH]c2=O)[C@H](OC(C)=O)[C@H]1OC(C)=O | 103% (inactive) | 
O=C(c1ccc(F)cc1)N1CCC[C@H](c2nc(-c3ccc(F)cc3)no2)C1 | 108% (inactive) | 
COC(=O)C1C2CC3c4[nH]c5cc(OC)ccc5c4CCN3CC2CC(OC(=O)c2cc(OC)c(OC)c(OC)c2)C1OC (centres undefined) | 112% (inactive) | 
C[C@H](NC(=O)Cc1cc(F)cc(F)c1)C(=O)N[C@H](C(=O)OC(C)(C)C)c1ccccc1 | 112% (inactive) | 
CCOc1ccccc1N=Nc1c(C)[nH]n(-c2nc(-c3ccccc3)cs2)c1=O | 107% (inactive) | 
O=C(O)C1=CC(O)C(O)[C@H](O)C1 (some centres undefined) | 102% (inactive) | 
CCCCC(CC)COC(=O)C(C#N)=C(c1ccccc1)c1ccccc1 (centres undefined) | 77.4% (inactive) | 
CC1(C)O[C@@H]2C[C@H]3[C@@H]4CCC5=CC(=O)C=C[C@]5(C)[C@@]4(F)[C@@H](O)C[C@]3(C)[C@]2(C(=O)CO)O1 | 90.9% (inactive) | 
COc1cc(S(C)(=O)=O)ccc1Nc1nc2ccc(-c3ccc(NC(=O)[C@H](C)c4ccc(F)cc4)cc3)cn2n1 |  | 1320 nM (active)
COc1ccc2cccc(CCNC(C)=O)c2c1 | 120% (inactive) | 

Source: PubChem BioAssay (NCATS)
